High-throughput results: PubChem BioAssay, Broad Institute
IDE exosite FP: displaces the probe from the exo-site of human IDE; P14735; purified IDE, FL-6b probe fluorescence polarization; active compounds read low; 6.3% of 17,000 active; z-score at 20 µM;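 active = z-score of -3 or lower, meaning strong loss of probe binding signal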;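 also: His-tagged human IDE residues 42-1019 made in E. coli with 30 nM FL-6b probe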
Active calls of the source: *. This is one part of a sample in which hits are shown more often than they occur.

SMILES	IDE exosite FP
CCCC#Cc1ccc([C@H]2[C@@H](CO)N3C(=O)CN(C(=O)c4ccc(F)cc4)C[C@@H]23)cc1	0.46
CN(C)C(=O)c1ccc(-c2ccccc2[C@@H]2[C@@H](C#N)N(C(=O)C3CCCCC3)[C@H]2CO)cc1	1.8
COc1cccc(C(=O)Nc2ccc3c(c2)C(=O)N(C)[C@@H]2CC[C@H](CC(=O)N[C@@H](C)c4ccccc4)O[C@@H]2CO3)c1	-1.3
O=S(=O)(c1ccccc1)N1CCCCN2[C@H](CO)[C@H](c3ccc(C#Cc4ccccc4)cc3)[C@H]2C1	1.9
COCC(=O)N1[C@@H](C#N)[C@H](c2ccc(C#Cc3ccccc3F)cc2)[C@@H]1CO	-4.3*
O=C(C1CCOCC1)N1CC(=O)N2[C@H](CO)[C@@H](c3ccc(C#CC4CCCCC4)cc3)[C@H]2C1	0.64
Cc1ccc(-c2ccc([C@@H]3[C@H](CO)N4C(=O)CN(C(=O)Nc5ccc(F)cc5)C[C@@H]34)cc2)cc1	0.61
CCS(=O)(=O)N1CC(=O)N2[C@H](CO)[C@@H](c3ccc(C#Cc4ccc(F)cc4)cc3)[C@H]2C1	0.79
O=C(CC1CC1)N1CC(=O)N2[C@H](CO)[C@@H](c3ccc(/C=C/c4ccccc4)cc3)[C@H]2C1	-3.3*
OC[C@@H]1[C@@H](c2ccc(C#Cc3ccccc3F)cc2)[C@H]2CN(CC3CCOCC3)CCCCN12	2.2
O=C(C1CCC1)N1C[C@H]2[C@@H](c3ccccc31)[C@@H](CO)N2C(=O)Nc1cccc(F)c1	2.8
COCC(=O)N1CC(=O)N2[C@@H](CO)[C@@H](c3ccc(C#Cc4cccc(OC)c4)cc3)[C@@H]2C1	-7*
O=C(NC[C@H]1N[C@H](CO)[C@@H]1c1ccc(-c2cncnc2)cc1)C1CCC1	0.2
COCC#Cc1ccc([C@@H]2[C@H](CO)N3CCCCN(C(=O)COC)C[C@@H]23)cc1	1.8
COCC#Cc1ccc([C@@H]2[C@@H](CO)N3C(=O)CN(C(=O)C4CCC4)C[C@@H]23)cc1	4
Cc1cccc(S(=O)(=O)N2CCCCN3[C@H](CO)[C@H](c4ccc(-c5cccnc5)cc4)[C@@H]3C2)c1	4.4
COc1ccc(-c2ccc([C@@H]3[C@@H](CO)N4C(=O)CN(C(=O)C5CC5)C[C@@H]34)cc2)cc1	-2.5
COc1ccccc1-c1ccccc1[C@H]1[C@H](C#N)N(C(=O)C2CCC2)[C@H]1CO	-0.85
COc1ccccc1C#Cc1ccc([C@H]2[C@@H](C#N)N(C(=O)C3CCC3)[C@H]2CO)cc1	-4.9*
O=C(NC1CCCC1)N1CCCCN2[C@H](CO)[C@H](c3ccc(-c4ccncc4)cc3)[C@@H]2C1	4.7
Cc1noc(C)c1S(=O)(=O)Nc1ccc2c(c1)CC(=O)N([C@H](C)CO)C[C@H](C)[C@@H](CN(C)Cc1ccc(Oc3ccccc3)cc1)O2	-3.6*
O=C(Cc1cccnc1)N1CC(=O)N2[C@@H](CO)[C@H](c3ccc(-c4cccc(F)c4)cc3)[C@@H]2C1	-1.9
O=C(C1CC1)N1CC(=O)N2[C@@H](CO)[C@H](c3ccc(-c4ccccc4F)cc3)[C@@H]2C1	0.71
CCCN(C[C@H]1[C@@H](c2ccccc2)[C@H](CO)N1C(C)=O)C(=O)NC(C)C	4.3
CCCNC(=O)N1CC(=O)N2[C@H](CO)[C@@H](c3ccc(C#Cc4cccc(OC)c4)cc3)[C@@H]2C1	-3
SMILES	IDE exosite FP
CCC(=O)N1[C@H](CO)[C@@H](c2ccccc2-c2cccc(C)c2)[C@@H]1C#N	0.81
O=C(NC1CCCCC1)N1CC(=O)N2[C@H](CO)[C@@H](c3ccc(/C=C/c4ccccc4)cc3)[C@H]2C1	-4.4*
Cc1ccc(-c2ccc([C@H]3[C@@H](CO)N4C(=O)CN(C(=O)c5ccccc5)C[C@@H]34)cc2)cc1	1.3
O=C(C1CCOCC1)N1CC(=O)N2[C@H](CO)[C@@H](c3ccc(C#CCc4ccccc4)cc3)[C@@H]2C1	-0.28
N#C[C@H]1[C@@H](c2ccc(C#Cc3cccc(F)c3)cc2)[C@H](CO)N1C(=O)C1CCC1	3.3
CN(C)C(=O)c1ccc(-c2ccc([C@H]3[C@H]4CN(C(=O)C5CC5)CCCCN4[C@H]3CO)cc2)cc1	2.2
CCN1C[C@@H](C)[C@H](OC)CN(C)C(=O)c2cc(NC(=O)c3ccno3)ccc2OC[C@H]1C	-0.67
CN(C)C(=O)c1ccc(-c2ccc(C3[C@@H]4CN(C(=O)Cc5ccncc5)C[C@H]3N4)cc2)cc1 (stereo partly drawn)	3.6
COc1ccccc1-c1ccc2c(c1)[C@H]1[C@H](CCN1C(=O)CN1CCOCC1)[C@H](CO)N2C	-3.3*
CN1C(=O)c2cc(NC(=O)Nc3ccccc3Cl)ccc2OC[C@H]2O[C@H](CC(=O)O)CC[C@H]21	-0.35
O=C(CN1CCOCC1)N1CCCCN2[C@H](CO)[C@@H](c3ccc(-c4ccccc4F)cc3)[C@@H]2C1	-3.6*
C[C@@H]1CN([C@@H](C)CO)C(=O)c2c(c3ccccc3n2C)-c2ccccc2CO[C@@H]1CN(C)S(=O)(=O)c1ccccc1C#N	-0.51
O=C(Nc1ccc(F)cc1)N1CC(=O)N2[C@@H](CO)[C@@H](c3ccc(-c4cccc(F)c4)cc3)[C@@H]2C1	-1.3
Cc1ccccc1-c1ccc([C@@H]2[C@H](CO)N3C(=O)CN(C(=O)c4cccnc4)C[C@@H]23)cc1	-7.2*
NCC[C@@H]1CC[C@@H](NC(=O)NC2CCCCC2)[C@H](CO)O1	-0.65
N#C[C@H]1[C@@H](c2ccc(C#CC3CCCCC3)cc2)[C@H](CO)N1C(=O)c1cccc(F)c1	1.8
O=C(Nc1cc(F)ccc1F)N1CC(=O)N2[C@H](C1)[C@@H](c1ccc(-c3cccnc3)cc1)[C@@H]2CO	-8.2*
CC(C)CC#Cc1ccc([C@@H]2[C@@H](CO)N3C(=O)CN(C(=O)c4cccc(F)c4)C[C@@H]23)cc1	0.27
Cc1ccc(-c2ccc([C@@H]3[C@@H](CO)N4C(=O)CN(C(=O)NC(C)C)C[C@H]34)cc2)cc1	-0.83
CCS(=O)(=O)Nc1ccc2c(c1)C(=O)N(C)[C@@H]1CC[C@@H](CC(=O)NCc3ccc(OC)cc3)O[C@H]1CO2	-0.86
COCCNC(=O)C[C@@H]1C[C@H]2c3cc(NC(=O)CN(C)C)ccc3O[C@H]2[C@H](CO)O1	-0.75
O=S(=O)(Cc1ccccc1)N1CCCCN2[C@H](C1)[C@H](c1ccc(-c3ccccc3)cc1)[C@@H]2CO	2.8
COc1cccc(-c2ccc(C3[C@@H]4CN(C(=O)Nc5ccccc5F)C[C@H]3N4)cc2)c1 (stereo partly drawn)	-1.2
CC(=O)N1CCCCN2[C@H](CO)[C@H](c3ccc(-c4cccc(C)c4)cc3)[C@H]2C1	-12*
COc1ccccc1-c1ccc([C@@H]2[C@@H](C#N)N(C(=O)C3CCC3)[C@H]2CO)cc1	-5.2*
SMILES	IDE exosite FP
Cc1cccc(S(=O)(=O)N2C[C@H](O)COC[C@H]3O[C@H](CC(=O)Nc4ccccc4)CC[C@@H]32)c1	0.67
CCCNC(=O)N1CC(=O)N2[C@H](CO)[C@H](c3ccc(C#Cc4ccccc4)cc3)[C@@H]2C1	-9.6*
CN1CCN(C(=O)C[C@H]2C[C@H]3c4cc(NS(C)(=O)=O)ccc4O[C@H]3[C@@H](CO)O2)CC1	-0.27
CN1C(=O)c2cc(NC(=O)NCc3ccccc3)ccc2OC[C@@H]2O[C@@H](CC(=O)NCC3CCCCC3)CC[C@H]21	-0.47
O=C(c1ccncc1)N1CC(=O)N2[C@H](CO)[C@H](c3ccc(C#CCC4CCCC4)cc3)[C@H]2C1	-0.18
O=C(Nc1ccc(F)cc1)N1CC(=O)N2[C@H](CO)[C@H](c3ccc(-c4ccccc4)cc3)[C@@H]2C1	1.5
O=C(C1CCCCC1)N1CC(=O)N2[C@H](CO)[C@H](c3ccc(-c4cccnc4)cc3)[C@@H]2C1	0.25
C[C@H]1CN([C@@H](C)CO)S(=O)(=O)c2ccc(-c3ccc(F)cc3)cc2O[C@H]1CN(C)Cc1ccccc1C(=O)O	-0.78
